Sampled rows, rich in hits. Any-hit rate of the full collection: about 1.5%.
Coupling enz = qHTS Assay for Inhibitors of Fructose-1,6-bisphosphate Aldolase from Giardia Lamblia: Coupling assay counterscreen; 290,000 compounds, 0.67% hits; AID 2472, 2010; coupling enzyme system counterscreen, AmpLite Red fluorescence; activity change, negative = inhibition, % at 58.2 µM, hits read low; in the data active = activity change below about -30%
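Fluorescence at 525 nm excitation and 598 nm emission measured inhibition of the coupled detection system without aldolase. Compounds (at 57.5 uM final) were preincubated 10 min at room temperature with coupling enzyme reagent before a 20 min substrate/AmpLite Red step.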
TrxR1 substrate = qHTS Assay for Substrates of Mammalian Selenoprotein Thioredoxin Reductase 1 (TrxR1): qHTS | Potency, µM (highest dose often 114 µM), without a hit: at the top dose activity change, negative = substrate turnover | 390,000 compounds, 0.01% hits | purified TrxR1 substrate turnover, NADPH consumption readout; also: potency is read from the fitted curve at half-maximal effect; nearly all actives have a fitted effect of over 50% in size
Target sequence (O89049 whole entry, looked up): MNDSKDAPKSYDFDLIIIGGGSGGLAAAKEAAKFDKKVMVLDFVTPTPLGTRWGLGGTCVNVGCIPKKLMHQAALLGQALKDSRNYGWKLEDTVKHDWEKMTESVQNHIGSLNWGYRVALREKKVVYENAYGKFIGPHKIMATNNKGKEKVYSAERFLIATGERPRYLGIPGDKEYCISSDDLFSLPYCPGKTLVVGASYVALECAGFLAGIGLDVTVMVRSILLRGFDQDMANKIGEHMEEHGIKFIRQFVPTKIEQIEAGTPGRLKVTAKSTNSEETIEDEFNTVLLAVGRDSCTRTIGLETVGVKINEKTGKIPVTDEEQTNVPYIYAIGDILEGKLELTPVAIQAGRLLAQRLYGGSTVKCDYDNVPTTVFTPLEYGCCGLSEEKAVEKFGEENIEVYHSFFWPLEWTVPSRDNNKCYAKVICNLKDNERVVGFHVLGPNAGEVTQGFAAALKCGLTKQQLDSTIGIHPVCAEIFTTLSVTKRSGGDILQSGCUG
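Rat TrxR1, dispensed at 90 nM, was prereduced with 400 uM NADPH (final) for 5 min at ~22 deg C, then incubated with compound 15 min before 400 uM selenite. A first-read NADPH fluorescence drop versus no-compound background flagged substrates.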
mIDH1 inhibitor = qHTS for Inhibitors of mutant isocitrate dehydrogenase 1 (IDH1): qHTS; 390,000 compounds, 0.093% hits; IDH1-R132H enzyme, NADPH consumption, diaphorase/resazurin fluorescence; Isocitrate dehydrogenase [NADP] cytoplasmic (Homo sapiens), O75874; Potency, µM (highest dose often 76.6 µM), inactives show at the top dose activity change, negative = inhibition, actives largely listed as inhibitors; also: potency is read from the fitted curve at half-maximal effect; nearly all actives have a fitted effect of over 65% in size
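IDH1-R132H (0.5 ug/mL dispensed) in pH 7.5 Tris buffer was preincubated 30 min with compound, then given a substrate mix of 0.016 mM NADPH and 2 mM alpha-KG for 80 min at room temperature; remaining NADPH was read by diaphorase/resazurin fluorescence.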
TrxR1 inh = qHTS Assay for Inhibitors of Mammalian Selenoprotein Thioredoxin Reductase 1 (TrxR1): qHTS. Thioredoxin reductase 1, cytoplasmic (Rattus norvegicus), O89049. recombinant rTrxR1, NADPH fluorescence consumption, selenite substrate. Potency, µM (highest dose often 114 µM), inactives show at the highest dose activity change, negative = inhibition, hits mostly inhibitors. 390,000 compounds, 1% hits. AID 588453, 2011; also: potency is read from the fitted curve at half-maximal effect; nearly all actives have a fitted effect of over 65% in size
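Rat TrxR1 (90 nM in the dispensed reagent) was pre-reduced with 400 uM NADPH for 5 min at room temperature, then incubated with compound for 15 min. After 400 uM selenite was added, NADPH fluorescence (Ex 340/Em 450 nm) was followed for 8 min.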
Eya2 phos inh = qHTS Assay for Inhibitors of the Phosphatase Activity of Eya2 | recombinant Eya2, OMFP fluorescence dephosphorylation (OMFP is methylfluorescein phosphate) | AID 488837, 2010 | Protein phosphatase EYA2 (Homo sapiens), O00167 | Potency, µM (series often up to 76.9 µM), for inactives: at the top dose activity, negative = inhibition, actives largely listed as inhibitors | 330,000 compounds, 0.006% hits; also: potency is read from the fitted curve at half-maximal effect
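Eya2 protein (added as 0.2 uM solution) was preincubated with compound for 10 min at ambient temperature in 50 mM HEPES pH 7.5, 50 mM NaCl, 5 uM MgCl2, 0.05% BSA, 1 mM DTT. OMFP (added at 50 uM) then reacted 10 min; fluorescence read at 485/525 nm.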
Starred values were filed as active, the others as inactive; ? = inconclusive; / = no result given; [ ] = remark or other dose. Unless noted, calls follow the shape of the dose curve; as a rule, active = well fitted curve in the direction sought with a large enough effect; inconclusive = small, poorly fitted or top-dose-only effect, or another doubt; inactive = no such curve, though single readings can be large; an effect the other way counts as inactive or inconclusive. % is scaled to controls: 0 for no effect and ±100 for the full control effect.

SMILES	Coupling enz	TrxR1 substrate	mIDH1 inhibitor	TrxR1 inh	Eya2 phos inh
CC1=NOC2(C1)N(C)c1ccccc1C2(C)C (centres undefined)	-0.8	5.5%	6.2%	7.8%	6.4%
C1=Nc2ccccc2/C1=C/c1ccccc1	/	17.4%	/	31.9%	/
CC1CC=C2C(C#N)=C(N)C(C#N)(C#N)C(c3cccs3)C2C1 (centres undefined)	-7.4	9.6%[57.1 µM]	20.7µM*	?	12.5%
Cn1c2cc(B(O)O)sc2c2cnn(Cc3ccc(F)cc3F)c(=O)c21	/	/	/	/	14.9%
O=C1CCC(C(=O)N2CCSCC2)CN1Cc1ccc(Cl)cc1 (centres undefined)	2.0	-7.6%	3.1%	44.7µM*	-5.6%
Oc1c(C(c2ccc(Cl)cc2)N2CCCC2)cc(Cl)c2cccnc12 (centres undefined)	-6.6	1.2%[57.1 µM]	0.0%	50.1µM*	0.5%
CC(=O)Nc1ccc(NC(=O)COC(=O)/C(=C/c2ccccc2)n2nnnc2C)cc1	/	1.7%	0.0%	70.8µM*	2.3%
COc1ccc(CN2C(=O)c3cccnc3C2Nc2ccc(C)cc2)cc1 (centres undefined)	-0.5	-3.2%	0.4%	-2.4%	2.3%
Cc1cc(C)nc(Sc2ccc(C=O)cc2[N+](=O)[O-])n1	-1.2	-1.2%	0.0%	14.8%	-9.7%
Nc1ccc(-n2nnnc2CN2CCOCC2)cc1	4.0	-3.0%	2.8%	-3.5%	-2.1%
O=C(NCS(=O)(=O)c1ccccc1)c1ccccc1	1.6	4.1%	2.6%	44.7µM*	-0.4%
O=C(O)/C=C/S(=O)(=O)c1ccc2ccccc2c1	6.0	7.5%	-3.1%	11.2µM*	-1.4%
C/C(=C\c1ccc(C)o1)C(=O)c1c(C)cc(C)[nH]c1=O	-2.0	-9.3%	8.4%	50.1µM*	-13.1%
O=c1cc(CO)oc(C(Nc2ccccn2)c2ccc(F)cc2)c1O (centres undefined)	-9.3	-3.0%	18.1%	8.91µM*	-3.5%
CCC(NC(C)C)C(O)c1ccc(O)c2[nH]c(=O)ccc12 (centres undefined)	-3.0	4.3%	-6.1%	13.4%	0.8%
CC1=C(C#N)c2nc(N)c(C#N)c(C)c2/C1=C\c1ccc(C)cc1	/	/	/	/	7.2%
C=CCn1c(SCC(=O)NCCCC)nc2scc(-c3ccco3)c2c1=O	1.4	-1.9%	3.6%	44.7µM*	-1.8%
CC(=O)Nc1ccc(S(=O)(=O)Nc2nc3ccccc3nc2Nc2ccc(C(=O)O)c(O)c2)cc1	/	-22.7%	4.3%	79.4µM*	6.2%
C[C@H]1Cc2c(COc3ccccc3)nc3c(c2CO1)CN(S(=O)(=O)c1ccc(C#N)cc1)CC3	0.6	/	/	/	/
Cc1nnc(SCC2=C(C(=O)O)N3C(=O)C(NC(=O)Cn4nc(C(F)F)cc4C)C3SC2)s1 (centres undefined)	2.2	-5.7%	-6.6%	44.7µM*	-1.2%
O=C(CCl)Nc1ccc(S(=O)(=O)NC2=NCCCCC2)cc1	/	-5.0%[11.4 µM]	3.2%	-47.8%[57.1 µM]	-13.4%
CC[C@@]1(c2ccccc2OC)C(=O)N(C(=O)OC)N1C(=O)OC	-0.2	6.0%[57.1 µM]	-2.7%	?	0.4%
CC(=O)Nc1ccc(NC(=O)c2ccc(NS(=O)(=O)c3cc(C(C)(C)C)cc(C)c3C)cc2)cc1	2.9	9.8%	-10.6%	12.4%	-1.9%
COc1cc2c3cc1Oc1c(OC)c(OC)cc4c1[C@@H](Cc1ccc(OC(=O)c5ccc([N+](=O)[O-])cc5)c(c1)Oc1ccc(cc1)C[C@@H]3N(C)CC2)N(C)CC4	-6.0	/	/	/	/

High-throughput results (PubChem BioAssay)
